Records with an inconclusive call do not appear. A call without a number means that no potency is given here. Activity calls are given as the source filed them. Unless noted, the call rests on the fitted dose curve; in most records, active means well fitted curve in the direction sought with a large enough effect in the repeat runs; inconclusive means weak or mixed curves; inactive means no such curve, though single readings can be large; an effect the other way counts as inactive or inconclusive.
Columns and labels:
[1] = qHTS assay for small molecules that induce genotoxicity in human embryonic kidney cells expressing luciferase-tagged ATAD5 (AID 651632); conditions: HEK293T ATAD5-luciferase induction, 16 h; series mostly up to 83.3 µM; further: nearly all actives have a fitted effect of over 15% in size
Method in brief: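 Test compounds were delivered by pin tool onto HEK293T reporter cells (2,000/well) expressing ATAD5 fused to luciferase. After 16 hr at 37C, 5% CO2, Amplite was added for 30 min at room temperature and luminescence was measured.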

[2] = qHTS assay for small molecule agonists of the p53 signaling pathway - cell viability (AID 651633; calls by dose curve; further: nearly all actives have a fitted effect of over 30% in size; further: potency means the concentration at half of the fitted maximal effect); conditions: p53RE-bla HCT-116 viability, ATP luminescence, 16 h; series mostly up to 83.3 µM
Method in brief: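 p53RE-bla cells, seeded at 4,000 per well and rested 5 h at 37 C/5% CO2, received compounds in DMSO for 16 h at 37 C. CellTiter-Glo was then added, and luminescence was read after 30 min at room temperature to gauge cytotoxicity.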

[3] = qHTS assay for small molecules that induce genotoxicity in human embryonic kidney cells expressing luciferase-tagged ATAD5 - cell viability (AID 651634; calls by dose curve; further: nearly all actives have a fitted effect of over 25% in size; further: potency means the concentration at half of the fitted maximal effect); conditions: HEK293T ATAD5-luc cells viability, CellTiter-Fluor, 15.5 h; series mostly up to 83.3 µM
Method in brief: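 Quantitative high-throughput format. HEK293T cells expressing ATAD5 fused to luciferase were plated at 2,000 cells/well and treated 15.5 hr with compound versus DMSO. Viability was determined by fluorescent live-cell protease substrate, 30 min at 37C.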

[4] = qHTS assay for small molecule disruptors of the mitochondrial membrane potential - cell viability (AID 720634; calls by dose curve;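 further: human HepG2 liver cancer cells; nearly all actives have a fitted effect of over 20% in size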); conditions: HepG2 viability, ATP luminescence (CellTiter-Glo), 1 h; series mostly up to 83.2 µM
Method in brief: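 Same-well counter-screen: following the MMP dye addition, CellTiter-Glo was added to 1 hr compound-treated HepG2 cells and luminescence read after 30 min at room temperature.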

[5] = qHTS assay to test for compound auto fluorescence at 590 nm (red) in HepG2 cells (AID 720674); conditions: HepG2 autofluorescence, red 540/590 nm, 1 h; series mostly up to 91.3 µM
Method in brief: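 Compound auto-fluorescence is scored relative to Rose Bengal sodium, measured at 540/590 nm in live HepG2 cultures after 1 hr compound contact (37 C, 5% CO2).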

[6] = qHTS assay to test for compound auto fluorescence at 535 nm (green) in HepG2 cells (AID 720675); conditions: green autofluorescence 485/535 nm, 1 h; series mostly up to 91.3 µM
[7] = qHTS assay to test for compound auto fluorescence at 460 nm (blue) in HEK293 cells (AID 720678); conditions: blue autofluorescence 405/460 nm; series mostly up to 91.3 µM
Method in brief: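 HEK293 cells (2,000 per well, medium with 10% dialyzed FBS) attached for 4-5 hr at 37C, then received compound and stood overnight at 37C, 5% CO2. Blue fluorescence was read at Ex/Em 405/460 nm and expressed relative to triamterene.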

[8] = qHTS assay to test for compound auto fluorescence at 590 nm (red) in HEK293 cells (AID 720679); conditions: red autofluorescence 540/590 nm; series mostly up to 91.3 µM
Method in brief: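 HEK293 cells (2,000/well, medium with 10% dialyzed FBS) attached for 4-5 hr at 37C, received 23 nL compound and were incubated overnight at 37C, 5% CO2. Red fluorescence was then read at 540/590nm Ex/Em, referenced to Rose Bengal sodium.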

[9] = qHTS assay to test for compound auto fluorescence at 535 nm (green) in HEK293 cells (AID 720680); conditions: green autofluorescence 485/535 nm; series mostly up to 91.3 µM
[10] = qHTS assay to test for compound auto fluorescence at 460 nm (blue) in HEK293 cell free culture (AID 720681); conditions: cell-free medium, autofluorescence 405/460 nm (blue); series mostly up to 91.3 µM
Method in brief: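 Test compounds were pinned into cell-free culture medium (DMEM with 10% FBS) and fluorescence was read directly at Ex/Em 405/460 nm. Signals were expressed as fluorescence equivalents of triamterene, with DMSO vehicle as control.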

[11] = qHTS assay to test for compound auto fluorescence at 535 nm (green) in HEK293 cell free culture (AID 720682); conditions: cell-free medium, green autofluorescence 485/535 nm, active compounds read high; series mostly up to 91.3 µM
Method in brief: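 DMEM + 10% FBS, cell-free; cpd or DMSO pinned in; Ex485/Em535 read; output as fluorescein-equivalent signal.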

[12] = qHTS assay to test for compound auto fluorescence at 590 nm (red) in HEK293 cell free culture (AID 720683); conditions: cell-free medium autofluorescence, Ex540/Em590 red; series mostly up to 91.3 µM
Method in brief: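 Tox21 10K library compounds were pinned into cell-free DMEM with 10% FBS and fluorescence was read at excitation 540 nm. Activity is expressed as Rose Bengal sodium equivalency.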

[13] = qHTS assay to test for compound auto fluorescence at 590 nm (red) in HepG2 cell free culture (AID 720684); conditions: cell-free medium autofluorescence, red 540/590 nm; series mostly up to 91.3 µM
Method in brief: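 Readout: intrinsic compound fluorescence at 590 nm emission after 540 nm excitation, scaled to Rose Bengal sodium. Matrix was cell-free MEM with 10% FBS; DMSO vehicle wells served as control.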

[14] = qHTS assay to test for compound auto fluorescence at 535 nm (green) in HepG2 cell free culture (AID 720686); conditions: Cell-free medium, green autofluorescence 485/535 nm; series mostly up to 91.3 µM
[15] = qHTS assay to test for compound auto fluorescence at 460 nm (blue) in HepG2 cells (AID 720687); conditions: autofluorescence 405/460 nm, 1 h; series mostly up to 91.3 µM
Method in brief: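 Cells (2,000/well in MEM with 10% FBS) attached overnight at 37 C, then were exposed to compound or DMSO for 1 hr at 37 C, 5% CO2. Fluorescence read at Ex/Em 405/460 nm, expressed as triamterene-equivalent signal.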

[16] = biological target: Glucocorticoid receptor (Homo sapiens) (UniProt P04150); test: qHTS assay to identify small molecule agonists of the glucocorticoid receptor (GR) signaling pathway (AID 720691; active means well fitted activation curve with a large enough effect in the signal ratio in the repeat runs, not every such curve was filed as active; the % refers to the signal ratio); conditions: GR-bla HeLa, beta-lactamase reporter ratio, 18 h; series mostly up to 62.4 µM
Sequence of Glucocorticoid receptor (Homo sapiens) (P04150 whole entry, looked up): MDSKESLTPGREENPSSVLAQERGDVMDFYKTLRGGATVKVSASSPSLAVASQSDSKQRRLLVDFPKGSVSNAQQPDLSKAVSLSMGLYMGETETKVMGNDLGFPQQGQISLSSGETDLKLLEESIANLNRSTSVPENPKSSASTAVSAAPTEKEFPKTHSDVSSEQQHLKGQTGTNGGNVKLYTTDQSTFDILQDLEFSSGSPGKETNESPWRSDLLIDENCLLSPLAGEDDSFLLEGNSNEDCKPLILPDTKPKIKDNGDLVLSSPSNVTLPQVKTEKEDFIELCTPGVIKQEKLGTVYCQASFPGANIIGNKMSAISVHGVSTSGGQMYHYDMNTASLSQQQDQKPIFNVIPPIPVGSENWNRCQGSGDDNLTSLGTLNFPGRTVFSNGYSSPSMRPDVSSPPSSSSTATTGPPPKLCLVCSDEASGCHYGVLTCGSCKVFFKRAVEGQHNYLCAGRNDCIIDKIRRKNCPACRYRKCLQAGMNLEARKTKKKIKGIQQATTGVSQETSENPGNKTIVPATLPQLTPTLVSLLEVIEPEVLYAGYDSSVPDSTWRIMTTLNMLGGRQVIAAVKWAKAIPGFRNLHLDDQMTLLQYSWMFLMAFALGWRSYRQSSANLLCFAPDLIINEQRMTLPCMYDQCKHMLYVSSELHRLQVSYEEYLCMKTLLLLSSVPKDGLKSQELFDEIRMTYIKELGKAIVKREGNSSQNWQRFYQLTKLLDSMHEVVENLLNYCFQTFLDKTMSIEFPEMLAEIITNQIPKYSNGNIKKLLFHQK
Method in brief: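 A HeLa cervical cancer line expressing GR and a glucocorticoid response element-driven beta-lactamase gene is treated with compounds for 18 h; LiveBLAzer B/G FRET substrate is then applied and fluorescence read.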

[17] = qHTS assay to test for compound auto fluorescence at 460 nm (blue) in HepG2 cell free culture (AID 720685); conditions: Cell-free culture medium, blue autofluorescence 405/460 nm; series mostly up to 91.3 µM
Method in brief: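 Cell-free plates of MEM plus 10% FBS received 23 nL compound or DMSO vehicle; blue-channel (405/460 nm) intensity scored against triamterene as reference fluorophore.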

[18] = biological target: Glucocorticoid receptor (Homo sapiens) (UniProt P04150); test: qHTS assay to identify small molecule antagonists of the glucocorticoid receptor (GR) signaling pathway (AID 720692; active means well fitted inhibition curve with a large enough effect in the signal ratio in the repeat runs, not every such curve was filed as active; the % refers to the signal ratio; further: potency means the concentration at half of the fitted maximal effect); conditions: GR-bla HeLa, beta-lactamase FRET ratio, dexamethasone-stimulated, 18 h; series mostly up to 58.5 µM
Method in brief: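 GRE-bla HeLa line, dex-stimulated (5 nM final). Compound exposure 18 h, 37 C. Beta-lactamase FRET read after 2 h RT substrate.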

[19] = qHTS assay for small molecule disruptors of the mitochondrial membrane potential (AID 720635); conditions: HepG2 mitochondrial membrane potential, Mito-MPS dye ratio; series mostly up to 83.2 µM
Method in brief: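 HepG2 cells (2,000/well) attached overnight at 37C, then took compound for 1 hr at 37C, 5% CO2. Mito-MPS dye was added for 30 min; fluorescence was read at 490/535 nm (monomers) and 540/590 nm (aggregates).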

| SMILES | Potency [1] | Potency [2] | Potency [3] | Potency [4] | outcome [5] | outcome [6] | outcome [7] | outcome [8] | outcome [9] | outcome [10] | outcome [11] | outcome [12] | outcome [13] | outcome [14] | outcome [15] | Potency [16] | outcome [17] | Potency [18] | Potency [19] |
| --- | --- | --- | --- | --- | --- | --- | --- | --- | --- | --- | --- | --- | --- | --- | --- | --- | --- | --- | --- |
| CCc1ccccc1N | inactive | inactive | inactive | inactive | inactive | inactive | inactive | inactive | inactive | inactive | inactive | inactive | inactive | inactive | inactive | inactive | – | – | – |
| CC(=O)NNc1ccccc1 | – | inactive | 10.8 µM (active) | inactive | inactive | inactive | inactive | inactive | inactive | inactive | inactive | inactive | inactive | inactive | inactive | – | inactive | 10.9 µM (active) | – |
| CN1CC[C@]23c4c5ccc(O)c4O[C@H]2[C@@H](O)C=C[C@H]3[C@H]1C5 | inactive | – | inactive | inactive | inactive | inactive | inactive | inactive | inactive | inactive | inactive | inactive | inactive | inactive | inactive | inactive | inactive | inactive | inactive |
| CCNC(=O)NC(=O)/C(C#N)=N/OC | inactive | inactive | inactive | – | inactive | inactive | inactive | inactive | inactive | inactive | inactive | inactive | inactive | inactive | inactive | – | inactive | – | – |
| O=C(O)C(F)(F)C(F)(F)C(F)(F)C(F)(F)C(F)(F)C(F)(F)C(F)(F)C(F)(F)F | inactive | 61.1 µM (active) | – | – | inactive | inactive | inactive | inactive | inactive | inactive | inactive | inactive | inactive | inactive | inactive | inactive | inactive | inactive | – |
| CCC1(CC)C(=O)NC(=O)NC1=O | inactive | inactive | inactive | inactive | inactive | inactive | inactive | inactive | inactive | inactive | inactive | inactive | inactive | inactive | inactive | inactive | – | inactive | – |
| O=C(O)CCCOc1ccc(Cl)cc1Cl | – | inactive | – | inactive | inactive | inactive | inactive | inactive | inactive | inactive | inactive | inactive | inactive | inactive | inactive | – | – | – | – |
| COP(=O)(OC)OC(Br)C(Cl)(Cl)Br (centres undefined) | – | – | inactive | inactive | inactive | inactive | inactive | inactive | inactive | inactive | inactive | inactive | inactive | inactive | inactive | inactive | – | inactive | – |
| O=C(O)C(O)C(O)C(=O)O (centres undefined) | inactive | – | inactive | inactive | inactive | inactive | inactive | inactive | inactive | inactive | inactive | inactive | inactive | inactive | inactive | – | – | – | – |
| CC1(C)[C@H](C(=O)O[C@H](C#N)c2cccc(Oc3ccccc3)c2)[C@@H]1C=C(Br)Br | – | inactive | inactive | – | inactive | inactive | inactive | inactive | inactive | inactive | inactive | inactive | inactive | inactive | inactive | – | inactive | – | – |
